Laboratory results published in PubChem BioAssay (NCI).
This is part of a sample that, as a whole, favours compounds with a hit. Of some 83,000 tested, about 20% had one in any assay.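 Assay: single dose, 48 h. Readout: percent growth (0 = no net growth; negative = cell death). Active: <10.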 Unmarked numbers belong to inactive results. Activity calls are given as the source filed them.

system: EKVX NSCLC; assay: NCI-60 one-dose screen, 48 h (100 = growth as untreated, 0 = no growth, -100 = all killed); settings: 10 µM unless noted
Description: Growth inhibition of the EKVX human Non-Small Cell Lung tumor cell line is measured as a screen for anti-cancer activity. Cells are grown in 96 well plates and exposed to the test compound for 48 hours. Compounds are tested at a single concentration, which is 10^-5 M for most compounds. The reported endpoint is percent growth (GI% or GIPRCNT), where numbers from 0 - 100% represent growth inhibition, and numbers from -100% - 0 represent cell death. For example, a value of 40 represents 60% growth inhibition. A value of 0 means no net growth occurred over the course of the experiment. A value of -40 indicates 40% of cells at the beginning of the experiment died by the end of the experiment. A value of -100 means all cells are dead at the end of the experiment.
NCI-60 Human Tumor Cell Lines Screen was performed using the standard one-dose NCI protocol, which is described in more detail at https://dtp.cancer.gov/discovery_development/nci-60/default.htm.
Compounds with GIPRCNT values below 10 were considered active. Activity score was based on GIPRCNT using the following formula: […]
Score is 0 for GIPRCNT values of 100 or above, 50 for GIPRCNT values of 0, and 100 for GIPRCNT values of -100.

For O=C(O)C1C[C@](O)(c2ccc(F)cc2)[C@@H](c2ccc(F)cc2)O1 (stereo not given in full), which growth is on record?
Its growth is 105%.

With N#Cc1c(N)nc2c(nnn2-c2cccc(C(F)(F)F)c2)c1N as the compound, how does the growth read?
Its growth is 29.1%.

For CC(C)c1ccc(C(=O)OC(=O)c2ccc(C(C)C)cc2)cc1, which growth is on record?
Its growth is 99.7%.

COc1ccccc1NC(=O)Nc1ccc(-c2nc3ccccc3o2)cc1 was tested. Which growth did it give?
The growth was 92.8%.

How did the growth turn out when COc1ccc(OC)c(/C=C2\COc3ccc(O)cc3C2=O)c1 was run?
Its growth is 103%.

For Cc1nc(Nc2cccc(NC(=O)Nc3ccc(Cl)cc3)c2)c2ccccc2n1, which growth is on record?
The growth was 87.2%.

With Cc1cc(-c2ccc(N(C)C)cc2)c2sc(=O)[nH]c2n1 as the compound, how does the growth read?
The growth was 77.5%.

With COc1cc2c(cc1OC)-c1ccc3cc4c(cc3c1N(CCN1CCCC1)C2)OCO4 as the compound, how does the growth read?
Its growth is 36.3%.

Which growth does the source give for O=C(CCCCCCCn1cc(-c2cccnc2)nn1)Nc1ccccc1-c1ccccc1 here?
Its growth is 64.9%.

For Cn1cc(-c2ccc3ncc(-c4ccc(CC(=O)Nc5cc(C(C)(C)C)nn5C)cc4)cc3c2)cn1, which growth is on record?
Its growth is 27.1% [30 µM].

For C[C@@H](C[C@H](CCOCc1cccnc1)c1ccccc1)c1cc2ccccc2o1, which growth is on record?
The growth was 94.2%.

Which growth does the source give for Nc1ccc(S(=O)(=O)Nc2ccsc2-c2nc(-c3ccccc3)no2)cc1 here?
Its growth is 73%.

How did the growth turn out when Cc1[nH]c(-c2nc3ccccc3[nH]2)c(C)c1C(=O)NNc1ccc(Cl)cc1 was run?
The growth was 94.2%.

For COc1ccc(OC)c(C(=O)Nc2cccc(-c3cc(=O)c4ccccc4o3)c2)c1, which growth is on record?
The growth was 90.5%.

Cc1c(C)c2c(c(C)c1NC(=O)/C=C\C(=O)O)CCC(C)(CCCC(C)CCCC(C)CCCC(C)C)O2 (stereo not given) was tested. Which growth did it give?
Its growth is 74.3%.

c1ccc2c(c1)ncn2-c1nc2ccccc2n2c1nc1ccccc12 was tested. Which growth did it give?
Its growth is 61.8%.

With COc1ccc(-c2cc(-c3cc(OC)ccc3OC)[nH]c(=O)c2C#N)cc1 as the compound, how does the growth read?
Its growth is 96.5%.

Which growth does the source give for C=C1c2c(C)nn(-c3ccc(O)cc3)c2N(C)C23C[C@@H]1C1(C)c4c(C)nn(-c5ccc(O)cc5)c4N(C)C(C)(C[C@H]12)C3 (stereo not given in full) here?
Its growth is 26.1%.

For COc1ccc(Nc2ncc(Br)c(NCCCNC(=O)C3CCC3)n2)cc1, which growth is on record?
The growth was 37.2%.

With Cc1ccccc1NC(=O)CN(C)C as the compound, how does the growth read?
The growth was 108%.

How did the growth turn out when CCN(CC)N=Nc1nn(C(=O)Nc2ccc(Cc3ccccc3)cc2)c2ccc(Cl)cc12 was run?
Its growth is 47.5%.

Clc1ccc2c(NCCCN3CCN(c4nc(N5CCOCC5)nc5ccccc45)CC3)ccnc2c1 was tested. Which growth did it give?
Its growth is 26.4%.

For Cc1[nH]c(-c2nc3ccccc3[nH]2)c(C)c1C(=O)N1CCOCC1, which growth is on record?
The growth was 91.2%.

Which growth does the source give for O=C(O)c1ccc(CO)o1 here?
Its growth is 105%.

Which growth does the source give for CCOC(=O)c1cnn2c(-c3ccc(Cl)cc3)nc(NCc3ccccc3)nc12 here?
The growth was 68.7%.

How did the growth turn out when C=C(C)[C@@H]1CC[C@]2(CO)CC[C@]3(C)[C@H](CC[C@@H]4[C@@]5(C)C=C(C#N)C(=O)C(C)(C)[C@@H]5CC[C@]43C)[C@@H]12 was run?
Its growth is 15.4%.

How did the growth turn out when CN(CCC(=O)/C(=C\c1ccccc1)c1ccc(Cl)cc1)Cc1ccccc1 was run?
Its growth is 86.8%.

For C[C@@H]1C(=O)N(C[C@H](Cc2ccccc2)NC(=O)OCc2ccccc2)[C@]1(Cc1ccccc1)C(=O)OC(C)(C)C, which growth is on record?
Its growth is 60.3%.

With CCCCOc1ccc(NC(=O)n2nc(N=NN(C)C)c3ccc(Cl)cc32)cc1 as the compound, how does the growth read?
The growth was 102%.

Which growth does the source give for COc1cc(/C=C/C(=O)c2cccc(-n3cc(-c4ccccc4)[nH]c3=O)c2)cc(OC)c1OC here?
Its growth is 17%.

C=C1C(=O)O[C@H]2[C@H]1CC/C(COC(=O)/C=C\C(=O)NCc1ccc(Cn3c(=O)sn(CCCI)c3=O)cc1)=C\CC[C@@]1(C)O[C@@H]21 was tested. Which growth did it give?
The growth was -58.8% (active).

With O=C1Nc2ccccc2/C1=N/N=C/c1c[nH]c2ccccc12 as the compound, how does the growth read?
Its growth is 21.8%.

With CN(C)CCn1cc(-c2ccc3c(Nc4ccc(CC(=O)Nc5cccc(F)c5)cc4)ncnc3c2)cn1 as the compound, how does the growth read?
Its growth is -34.7% [30 µM] (active).

For CCN(CC)CCCC(C)NCc1ccccc1 (stereo not given), which growth is on record?
Its growth is 102%.

O=C(NCCOCCOCCNc1cccc2c1C(=O)N(C1CCCNC1=O)C2=O)c1cc2c(o1)C(=O)c1ccccc1C2=O (stereo not given) was tested. Which growth did it give?
Its growth is 17.7%.

O=[N+]([O-])c1ccc(-c2cc3c(Nc4ccc(Sc5nc6ccccc6s5)c(Cl)c4)ncnc3s2)cc1 was tested. Which growth did it give?
The growth was 39.7%.

C[C@@H]1CC[C@@H]2[C@@H]1[C@H](OC(=O)/C=C/c1ccccc1)[C@]1(C3CCCCC3)C[C@@H](NC(=O)CO)[C@@]2(C)O1 was tested. Which growth did it give?
Its growth is 98.4%.

How did the growth turn out when CCNCCNc1cc(C2CCCC2)c(C#N)c2nc3ccccc3n12 was run?
Its growth is 38%.

For Cc1nc(Nc2ccc(NC(=S)Nc3ccccc3)cc2)nc2nc(Nc3ccc(S(=O)(=O)O)cc3)[nH]c(=O)c12, which growth is on record?
The growth was 111%.

Cn1cc(-c2ccc3nc(-c4ccc(CC(=O)Nc5cc(C(C)(C)C)no5)cc4)cnc3c2)cn1 was tested. Which growth did it give?
Its growth is 26.1% [30 µM].
